Here are results for 16 molecules from publication PMC5540273 (PLoS ONE, 2017).

Among the test systems are CDK8; CDK9; CDKL1; CDKL2; CDKL3; CDKL5; CHEK1; CHEK2; CIT; CLK1.
Settings in all cases: concentration: 1 μM, replicates: in singlicate; n = 1

Structures are written as SMILES.
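Further: KINOMEscan kinase panel screen.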

With `Cc1cccc(Nc2nc(N[C@H]3CCNC3)ncc2C(N)=O)c1.Cl` [GSK2197149], the “%Inh” value with CDK8 amounted to 0%; in the test on CDK9 it was 7%; with CDKL1, 12%; in the test on CDKL2, 7%; in the test on CDKL3, 0%; with CDKL5 it was 0%. For the same molecule, the “%Inh” value with CHEK1 turned out to be 52%; in the test with CHEK2, 71%; with CIT, 76%; with CLK1, 51%.
On to `COc1cccc(C(=O)Nc2cccc(Oc3ccc4nc(NC(=O)C5CC5)cn4n3)c2)c1`, for which the “%Inh” value is listed as 38% in the test on CDK8; 0% in the test on CDK9; 58% in the test with CDKL1; 26% in the test with CDKL2; 7% in the test with CDKL3; 0% with CDKL5. The “%Inh” value with CHEK1 came out at 15%; with CHEK2, 0%; in the test with CIT, 96.5%; with CLK1 it was 30%.
As to `Oc1cc(Nc2ccnc3cc(I)ccc23)ccc1F` [GW552771], the “%Inh” value with CDK8 is recorded as 23%; in the test with CDK9, 0%; in the test with CDKL1, 0%; in the test with CDKL2 it was 30%; in the test with CDKL3, 0%; in the test with CDKL5 it was 0%. Besides, the “%Inh” value with CHEK1 was 2%; in the test on CHEK2 it was 4%; with CIT it was 30%; in the test with CLK1, 8%.
Regarding `COc1cccc(C2=C(Nc3ccc(Cl)c(C(=O)O)c3)C(=O)NC2=O)c1` [SB-390769], the “%Inh” value was 0% in the test on CDK8; 0% with CDK9; 47% in the test on CDKL1; 25% in the test on CDKL2; 100% in the test on CDKL3; 6% with CDKL5. The “%Inh” value with CHEK1 is listed as 0%; in the test with CHEK2 it was 0%; in the test with CIT, 40%; in the test with CLK1, 12%.
As for `Cn1cc(-c2ccc3c(c2)CCN3C(=O)Cc2cccc(Cl)c2)c2c(N)ncnc21` [GSK2606590], the “%Inh” value came out at 100% with CDK8; 0% in the test on CDK9; 0% with CDKL1; 42% in the test on CDKL2; 0% in the test on CDKL3; 4% in the test on CDKL5. Further, the “%Inh” value is on record as 3% in the test on CHEK1, 0% with CHEK2, 26% in the test with CIT and 30% in the test on CLK1.
For `Cc1ccc(S(=O)(=O)Nc2ccc(Nc3nccc(Nc4cccc5[nH]ncc45)n3)cc2)cc1` [GSK581271], the “%Inh” value in the test on CDK8 is given as 13%; in the test with CDK9 it was 0%; with CDKL1, 2%; in the test on CDKL2, 22%; in the test with CDKL3, 0%; in the test on CDKL5 it was 0%. In addition, the “%Inh” value with CHEK1 is 0%; in the test on CHEK2 it was 0%; with CIT, 28%; with CLK1 it was 85%.
Turning to `CN(C)Cc1ccc(-c2ccc3c(Nc4ccc(Oc5ccccn5)cc4)ccnc3c2)o1` [GW567148], the “%Inh” value in the test on CDK8 was 4%; with CDK9 it was 0%; in the test on CDKL1, 0%; in the test with CDKL2 it was 11%; in the test with CDKL3, 0%; in the test with CDKL5, 0%. Further, the “%Inh” value with CHEK1 is reported as 0%; with CHEK2, 82%; with CIT, 0%; with CLK1, 0%.
On to `Cl.Cl.NCC(NC(=O)c1cc(-c2ccccc2)c(-c2ccnc3[nH]ccc23)s1)c1ccccc1` (stereo not shown) [GSK1321561], for which the “%Inh” value in the test on CDK8 was 30%; in the test on CDK9 it was 0%; in the test with CDKL1 it was 8%; in the test with CDKL2, 24%; in the test with CDKL3, 58%; in the test with CDKL5, 0%. In addition, the “%Inh” value with CHEK1 came out at 0%; in the test with CHEK2, 0%; in the test on CIT, 99.9%; in the test on CLK1, 33%.
As for `O=C(Nc1cccc(Oc2ccc3nc(NC(=O)C4CC4)cn3n2)c1)c1ccccc1C(F)(F)F`, the “%Inh” value in the test with CDK8 stood at 26%; in the test on CDK9, 0%; with CDKL1, 43%; with CDKL2 it was 26%; with CDKL3, 0%; in the test with CDKL5, 7%. In addition, the “%Inh” value with CHEK1 is given as 0%; in the test with CHEK2, 11%; with CIT, 63%; in the test with CLK1 it was 26%.
Turning to `CNC(=O)c1ccccc1Nc1nc(Nc2ccc(N3CCOCC3)cc2)ncc1Cl.Cl` [GSK1576028], the “%Inh” value with CDK8 came to 1%; with CDK9, 27%; in the test on CDKL1, 36%; with CDKL2 it was 35%; in the test with CDKL3 it was 0%; in the test on CDKL5, 0%. Besides, the “%Inh” value with CHEK1 was found to be 65%; in the test with CHEK2, 91.3%; in the test with CIT, 26%; in the test on CLK1, 99.5%.
For `CC(=O)Nc1nc2cnc(Nc3cc(NC(=O)c4cccc(C5(C#N)CC5)c4Cl)ccc3C)nc2s1`, the “%Inh” value amounted to 21% in the test on CDK8; 0% in the test on CDK9; 5% with CDKL1; 36% in the test on CDKL2; 24% in the test on CDKL3; 0% in the test with CDKL5. Further, the “%Inh” value in the test with CHEK1 was 0%; with CHEK2 it was 4%; with CIT it was 62%; in the test with CLK1, 0%.
With `CCS(=O)(=O)c1ccc(OC)c(Nc2nccc(-c3c(-c4cccc(NC(=O)c5c(F)cccc5F)c4)nn4ncccc34)n2)c1` [GSK326180], the “%Inh” value is listed as 16% with CDK8; 0% with CDK9; 6% in the test on CDKL1; 15% in the test with CDKL2; 0% in the test on CDKL3; 0% in the test on CDKL5. Besides, the “%Inh” value in the test with CHEK1 is recorded as 10%; in the test on CHEK2, 0%; in the test on CIT, 8%; in the test with CLK1, 40%.
For the molecule `c1ccc(-c2cnc3nccnn23)cc1` [AH20685], the “%Inh” value is given as 49% in the test with CDK8; 0% in the test with CDK9; 11% in the test on CDKL1; 0% in the test on CDKL2; 0% in the test with CDKL3; 8% in the test with CDKL5. Further, the “%Inh” value is 0% with CHEK1, 0% with CHEK2, 0% in the test with CIT and 4% in the test with CLK1.
With `Cl.Cl.NCC(NCc1ccc(-c2ccnc3[nH]ccc23)s1)c1ccccc1` (stereo not shown) [GSK1321565], the “%Inh” value in the test with CDK8 came out at 39%; in the test on CDK9, 0%; in the test on CDKL1 it was 0%; with CDKL2, 13%; in the test with CDKL3, 0%; with CDKL5, 0%. The “%Inh” value came out at 0% in the test with CHEK1, 33% with CHEK2, 93% in the test with CIT and 89% in the test on CLK1.
For `CN1CCN(Cc2cccc(-c3ccc4c(Nc5ccc(Oc6ccccc6)cc5)ccnc4c3)c2)CC1` [GW578342], the “%Inh” value in the test with CDK8 came out at 30%; with CDK9, 0%; in the test with CDKL1, 0%; with CDKL2, 0%; in the test with CDKL3, 0%; with CDKL5 it was 0%. The “%Inh” value with CHEK1 is on record as 0%; with CHEK2 it was 38%; in the test on CIT it was 11%; in the test with CLK1, 11%.
Regarding `COC(=O)Nc1nc2cc(Oc3ccc(NC(=O)Nc4cc(C(F)(F)F)ccc4F)cn3)ccc2[nH]1.Cl.Cl` [GW681170], the “%Inh” value with CDK8 is on record as 100%; in the test with CDK9, 0%; in the test with CDKL1 it was 29%; with CDKL2 it was 98.3%; with CDKL3 it was 56%; in the test with CDKL5, 0%. Further, the “%Inh” value in the test on CHEK1 was determined as 0%; in the test on CHEK2 it was 24%; in the test with CIT, 100%; in the test on CLK1, 42%.
